Measurements reported in PubChem BioAssay.
Inconclusive results are not listed. The source made the active and inactive calls.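 Rule for the calls, unless noted: active = differentiation response of at least 50%, scaled between solvent and reference control, from cells with both markers; inactive = the rest.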

Key:
[1] = yeast TOR pathway RPL19A-GFP modulators, primary screen, cell-based, S. cerevisiae, multiplex flow cytometry (AID 1862; in the data active = percent of DMSO control GFP below about 86%;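 note: lower values mimic rapamycin by blocking the RPL19A rise seen in DMSO cells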); conditions: S. cerevisiae RPL19A-GFP strain, flow cytometry fluorescence, 3 h; at 10 µM; stronger effect = lower value
[2] = modulators of MEP2-GFP levels in yeast, primary screen, S. cerevisiae, multiplex flow cytometry (AID 1867;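 active = GFP response, as percent of the DMSO control, above the screen-wide mean plus 3 SD, about 139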;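 note: median GFP channel fluorescence of barcode-gated MEP2-GFP cells measured by flow cytometry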); conditions: S. cerevisiae MEP2-GFP strain, 3 h, at 10 µM, stronger effect = higher value, 100% means same as DMSO wells
[3] = modulators of CIT2-GFP expression in yeast, primary screen, S. cerevisiae, GFP fusion, multiplex flow cytometry (AID 1870;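 active = percent response above a set limit, the screen-wide mean plus 3 SD, cut at about 130% in these data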;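 note: barcoded CIT2-GFP strain pooled with four other GFP strains with rapamycin as positive control; median GFP fluorescence per well over plate mean of DMSO wells so 100% = DMSO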); conditions: 3 h, at 10 µM, stronger effect = higher value
[4] = modulators of LAP4-GFP expression in yeast, primary screen, S. cerevisiae, multiplex flow cytometry (AID 1873;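 active = GFP signal, as percent of the solvent control, above the screen mean plus 3 SD, about 149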); conditions: 3 h, at 10 µM, stronger effect = higher value
[5] = modulators of AGP1-GFP expression in yeast TOR pathway, primary screen, cell-based, multiplex flow cytometry, S. cerevisiae (AID 1887;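 active = GFP signal above the screen-wide mean plus 3 SD, that is over about 124.5% of the solvent control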;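 note: AGP1-GFP fusion strain of S. cerevisiae within a five-strain barcoded multiplex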); conditions: 3 h, at 10 µM, stronger effect = higher value
[6] = inhibitors of CD8+ T cell-vesicle binding, pilot screen, LFA-1/ICAM-1 modulator project, MLPCN validation set, flow cytometry (AID 2523;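 active = response below a set limit, under 55% cells CD8-positive and vesicle-bound, and CD8 cells' 90th-percentile brightness under 279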;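 for vesicle binding response: mean PE anti-B7-1 fluorescence of CD8+ cells relative to row control; 100% = QL9-loaded vesicles with DMSO vehicle in the same plate row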); conditions: 2C mouse CD8+ T cells, at 7 µM, stronger effect = lower value; double positive events: measured here: CD8+/vesicle+ event percentage
[7] = biological target: Integrin beta-1 (Homo sapiens) + Integrin alpha-4 (Homo sapiens) (UniProt P13612+P05556); assay: inhibition of HUTS-21 binding to VLA-4, pilot screen, VLA-4 allosteric modulator project, U937 cells, HUTS-21 mAb, flow cytometry, validation set (AID 2674;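 active = inhibition above 50%, about 3 SD of the validation set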;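 note: antibody binding induced by the VLA-4 ligand LDV present at three times its Kd; 0% = LDV ligand with antibody and no compound and 100% = antibody without LDV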); conditions: HUTS-21 LIBS mAb binding, at 6.7 µM, stronger effect = higher value, binding induced by LDV ligand
[8] = superoxide lowering in aged yeast cells, pilot screen, validation compound set (AID 2706;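 active = superoxide response below 65% of plate, a cut near 3 SD across the whole screen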;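 note: yeast exposed to compound for one week at 30 degrees C before staining; 100% = mean of all compound wells on the same plate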); conditions: S. cerevisiae aging, superoxide DHE fluorescence; at 10 µM; stronger effect = lower value
[9] = biological target: Beta-adrenergic receptor kinase 1 (Homo sapiens) (UniProt P25098); assay: GRK2 binders displacing RNA aptamer, biochemical, validation, human GRK2, bead flow cytometry (AID 488806;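 active = aptamer binding inhibition above 30%, about 3 SD of noise from non-fluorescent compounds; inactive = inhibition at or below 30%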); conditions: bead-bound GRK2, FAM-aptamer displacement, at 10 µM, stronger effect = higher value
[10] = biological target: Beta-2 adrenergic receptor (Homo sapiens) (UniProt P07550); assay: beta2AR agonists driving receptor internalization, pilot screen, cell-based, FAP fluorogen, flow cytometry, validation set (AID 504459;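 active = percent response above 42, roughly 3 SD of non-fluorescent test compounds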;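 note: agonist-driven loss of surface beta2AR via internalization measured by FAP dye flow cytometry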); conditions: Am2.2-beta2AR cells, FAP surface receptor flow cytometry; at 10 µM; stronger effect = higher value
[11] = biological target: AP-2 complex subunit beta (Homo sapiens) (UniProt P63010); assay: inhibitors of arrestin peptide binding to AP2, pilot screen, biochemical, validation set, GST-AP2 beads, flow cytometry (AID 504541;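 active = inhibition above 54%, about 3 SD of non-fluorescent compounds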;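 note: AP2 carries R879A mutation and is captured from E. coli lysate; bead-bound FITC arrestin peptide fluorescence measuring arrestin peptide binding to AP2; 0% = DMSO wells and 100% = excess unlabeled arrestin peptide control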); conditions: FITC arrestin peptide, at 10 µM, stronger effect = higher value, AP2 beta2 appendage fragment, R879A mutant
[12] = yeast V-ATPase proton transport modulators, S. cerevisiae, pHLuorin, HTS validation (AID 504600; in the data active = response above about 15%;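 note: plate controls were DMSO for no effect and reference compound for full effect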); conditions: S. cerevisiae pHLuorin cytosolic pH, at 10 µM, stronger effect = higher value
[13] = test system: anti-desmoglein-3 scFv antibody binding to human DSG3; assay: inhibitors of anti-DSG3 scFv binding to DSG3, pilot screen, biochemical, validation compound set, bead-based, flow cytometry (AID 588368;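 active = binding below the plate cutoff, the plate median minus 3 SD, with a reading above zero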;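 note: signal is the median channel fluorescence of bead-bound GFP antibody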); conditions: Protein G beads, DSG3-Fc, scFv-GFP binding, at 10 µM, stronger effect = lower value
[14] = inhibitors of fungal efflux pumps CDR1, CDR2, MDR1, pilot screen, validation compound set, multiplex, phenotypic (AID 588506;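 active = efflux inhibition above 0.42, the validation set average plus 4 SD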;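 note: Nile Red retained in cells so higher fluorescence means more efflux inhibition; 0 = negative control wells and 1 = enniatin B 25 µM full block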); conditions: S. cerevisiae pump-expressing triplex, Nile Red efflux flow cytometry; at 10 µM; stronger effect = higher value; the pumps come from Candida albicans
[15] = biological target: ATP-binding cassette sub-family B member 6 (Homo sapiens) (UniProt Q9NP58); assay: ABCB6 transporter inhibitors, pilot screen, K562-ABCB6 cells, flow cytometry, validation set (AID 588550;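 active = inhibition above the screen-wide mean plus 3 SD, about 51%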;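 note: 0% = DMSO wells and 100% = benzethonium chloride 70 µM positive control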); conditions: K562-ABCB6 porphyrin accumulation, 1 h, at 10 µM, stronger effect = higher value
[16] = promoters of myeloid differentiation in arrested cells, primary screen, cell-based, GFP/MAC1 double positive, flow cytometry, validation set (AID 588685); conditions: ER-HoxA9 marrow cells, stronger effect = higher value, normalized: vehicle 0, fulvestrant 100;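 note: compound exposure lasts four days before antibody staining and flow analysis; 0% = DMSO wells and 100% = 5 µM fulvestrant positive control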

Sequence of ATP-binding cassette sub-family B member 6 (Homo sapiens) (Q9NP58 whole entry, looked up): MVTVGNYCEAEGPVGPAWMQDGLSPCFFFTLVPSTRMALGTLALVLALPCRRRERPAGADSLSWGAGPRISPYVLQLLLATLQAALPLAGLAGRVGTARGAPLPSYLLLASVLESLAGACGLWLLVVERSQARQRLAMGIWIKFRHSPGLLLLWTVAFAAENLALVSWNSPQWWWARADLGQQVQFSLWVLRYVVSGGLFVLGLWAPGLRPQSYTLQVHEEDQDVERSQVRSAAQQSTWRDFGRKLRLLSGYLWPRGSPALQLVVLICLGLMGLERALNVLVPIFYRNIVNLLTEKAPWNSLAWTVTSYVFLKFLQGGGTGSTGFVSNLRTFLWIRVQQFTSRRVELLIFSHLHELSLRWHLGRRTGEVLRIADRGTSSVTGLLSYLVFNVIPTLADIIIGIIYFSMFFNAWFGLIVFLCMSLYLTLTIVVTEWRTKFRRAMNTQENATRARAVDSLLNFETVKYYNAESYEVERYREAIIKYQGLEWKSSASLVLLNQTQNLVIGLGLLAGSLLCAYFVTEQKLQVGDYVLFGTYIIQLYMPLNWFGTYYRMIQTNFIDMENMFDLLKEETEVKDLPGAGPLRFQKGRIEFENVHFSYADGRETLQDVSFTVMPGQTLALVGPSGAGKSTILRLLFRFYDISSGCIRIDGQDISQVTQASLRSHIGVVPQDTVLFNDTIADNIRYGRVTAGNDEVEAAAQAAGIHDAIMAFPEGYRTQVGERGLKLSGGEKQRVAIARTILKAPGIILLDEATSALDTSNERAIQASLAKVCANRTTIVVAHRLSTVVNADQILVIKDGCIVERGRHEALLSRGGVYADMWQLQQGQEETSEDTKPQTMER
Sequence of Integrin beta-1 (Homo sapiens) + Integrin alpha-4 (Homo sapiens) (P05556 whole entry, looked up): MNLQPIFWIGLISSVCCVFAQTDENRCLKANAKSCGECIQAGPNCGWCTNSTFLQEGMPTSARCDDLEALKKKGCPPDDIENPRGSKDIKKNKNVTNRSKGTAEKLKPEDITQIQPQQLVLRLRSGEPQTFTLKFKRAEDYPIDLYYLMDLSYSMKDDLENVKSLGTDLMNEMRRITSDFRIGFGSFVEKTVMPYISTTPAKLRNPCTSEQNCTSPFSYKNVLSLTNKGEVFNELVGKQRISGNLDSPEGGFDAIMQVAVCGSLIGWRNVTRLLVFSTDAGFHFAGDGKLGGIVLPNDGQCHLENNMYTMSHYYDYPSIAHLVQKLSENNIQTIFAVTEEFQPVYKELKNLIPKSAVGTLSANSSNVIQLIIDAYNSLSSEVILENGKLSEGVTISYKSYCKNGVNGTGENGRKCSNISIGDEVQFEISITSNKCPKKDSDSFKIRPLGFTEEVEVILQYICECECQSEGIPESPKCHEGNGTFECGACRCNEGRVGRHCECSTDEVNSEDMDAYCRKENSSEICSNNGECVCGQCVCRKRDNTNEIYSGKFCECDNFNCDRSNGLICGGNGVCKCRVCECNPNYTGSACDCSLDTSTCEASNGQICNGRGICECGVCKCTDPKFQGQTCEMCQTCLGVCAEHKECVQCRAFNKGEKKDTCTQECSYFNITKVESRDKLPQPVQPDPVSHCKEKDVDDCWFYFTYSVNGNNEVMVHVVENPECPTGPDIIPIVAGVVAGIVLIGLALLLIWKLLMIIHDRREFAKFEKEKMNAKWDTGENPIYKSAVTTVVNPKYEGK
Sequence of Integrin beta-1 (Homo sapiens) + Integrin alpha-4 (Homo sapiens) (P13612 whole entry, looked up): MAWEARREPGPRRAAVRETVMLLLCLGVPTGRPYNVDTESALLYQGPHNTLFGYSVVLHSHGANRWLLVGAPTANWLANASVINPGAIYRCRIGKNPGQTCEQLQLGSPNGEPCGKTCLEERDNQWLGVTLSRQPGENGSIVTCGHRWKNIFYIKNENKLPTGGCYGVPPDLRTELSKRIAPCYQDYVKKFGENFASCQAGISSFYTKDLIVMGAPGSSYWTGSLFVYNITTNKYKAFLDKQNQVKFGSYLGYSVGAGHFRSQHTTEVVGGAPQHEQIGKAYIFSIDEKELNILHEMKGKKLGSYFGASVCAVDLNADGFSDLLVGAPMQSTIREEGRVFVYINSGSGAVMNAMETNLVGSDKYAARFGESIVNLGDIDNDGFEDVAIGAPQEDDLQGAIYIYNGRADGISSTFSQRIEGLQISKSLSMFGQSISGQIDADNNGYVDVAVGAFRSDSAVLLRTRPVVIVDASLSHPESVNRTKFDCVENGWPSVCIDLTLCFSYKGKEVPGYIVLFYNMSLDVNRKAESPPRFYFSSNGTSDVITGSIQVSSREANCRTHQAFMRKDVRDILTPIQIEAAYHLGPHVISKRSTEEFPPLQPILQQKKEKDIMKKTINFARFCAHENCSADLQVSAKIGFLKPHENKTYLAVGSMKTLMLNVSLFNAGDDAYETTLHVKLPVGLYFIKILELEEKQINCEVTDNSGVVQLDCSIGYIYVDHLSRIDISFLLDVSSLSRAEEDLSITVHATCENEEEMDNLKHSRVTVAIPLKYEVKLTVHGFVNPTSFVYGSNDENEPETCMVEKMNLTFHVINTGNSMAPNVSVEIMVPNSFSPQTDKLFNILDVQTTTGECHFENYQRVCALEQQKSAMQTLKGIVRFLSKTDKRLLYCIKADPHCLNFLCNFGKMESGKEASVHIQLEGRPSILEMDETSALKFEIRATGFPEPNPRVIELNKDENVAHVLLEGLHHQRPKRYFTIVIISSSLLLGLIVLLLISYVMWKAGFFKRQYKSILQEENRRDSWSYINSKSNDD
Sequence of Beta-adrenergic receptor kinase 1 (Homo sapiens) (P25098 whole entry, looked up): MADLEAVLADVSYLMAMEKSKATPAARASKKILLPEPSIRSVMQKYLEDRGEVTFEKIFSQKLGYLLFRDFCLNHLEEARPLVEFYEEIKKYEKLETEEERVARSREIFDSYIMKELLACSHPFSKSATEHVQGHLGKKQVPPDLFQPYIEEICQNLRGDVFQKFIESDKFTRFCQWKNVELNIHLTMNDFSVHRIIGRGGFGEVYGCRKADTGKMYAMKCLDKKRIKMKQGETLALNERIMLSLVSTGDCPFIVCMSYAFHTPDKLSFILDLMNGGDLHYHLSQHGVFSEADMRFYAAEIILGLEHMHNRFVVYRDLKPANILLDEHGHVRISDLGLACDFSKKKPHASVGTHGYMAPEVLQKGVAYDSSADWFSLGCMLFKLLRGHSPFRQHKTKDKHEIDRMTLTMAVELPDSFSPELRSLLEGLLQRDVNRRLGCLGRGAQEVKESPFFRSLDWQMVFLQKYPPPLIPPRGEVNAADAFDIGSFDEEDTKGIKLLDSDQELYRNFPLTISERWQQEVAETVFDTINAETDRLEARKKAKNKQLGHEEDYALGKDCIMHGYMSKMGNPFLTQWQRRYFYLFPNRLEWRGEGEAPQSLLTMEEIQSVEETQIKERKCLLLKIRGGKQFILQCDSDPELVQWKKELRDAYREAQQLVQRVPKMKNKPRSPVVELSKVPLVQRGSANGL
Sequence of Beta-2 adrenergic receptor (Homo sapiens) (P07550 whole entry, looked up): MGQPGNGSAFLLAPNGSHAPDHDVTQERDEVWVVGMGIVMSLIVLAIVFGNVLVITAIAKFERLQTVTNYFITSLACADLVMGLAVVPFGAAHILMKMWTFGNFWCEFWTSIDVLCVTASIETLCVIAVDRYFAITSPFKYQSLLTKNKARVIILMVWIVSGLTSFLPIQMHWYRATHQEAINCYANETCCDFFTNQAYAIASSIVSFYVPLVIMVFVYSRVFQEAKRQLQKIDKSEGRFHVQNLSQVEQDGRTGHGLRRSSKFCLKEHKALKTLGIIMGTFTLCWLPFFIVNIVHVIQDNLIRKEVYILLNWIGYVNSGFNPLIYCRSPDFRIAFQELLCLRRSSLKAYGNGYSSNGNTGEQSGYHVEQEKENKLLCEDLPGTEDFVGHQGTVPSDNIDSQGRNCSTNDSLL
Sequence of AP-2 complex subunit beta (Homo sapiens) (P63010 whole entry, looked up, the tested form may be a part, one chain of several): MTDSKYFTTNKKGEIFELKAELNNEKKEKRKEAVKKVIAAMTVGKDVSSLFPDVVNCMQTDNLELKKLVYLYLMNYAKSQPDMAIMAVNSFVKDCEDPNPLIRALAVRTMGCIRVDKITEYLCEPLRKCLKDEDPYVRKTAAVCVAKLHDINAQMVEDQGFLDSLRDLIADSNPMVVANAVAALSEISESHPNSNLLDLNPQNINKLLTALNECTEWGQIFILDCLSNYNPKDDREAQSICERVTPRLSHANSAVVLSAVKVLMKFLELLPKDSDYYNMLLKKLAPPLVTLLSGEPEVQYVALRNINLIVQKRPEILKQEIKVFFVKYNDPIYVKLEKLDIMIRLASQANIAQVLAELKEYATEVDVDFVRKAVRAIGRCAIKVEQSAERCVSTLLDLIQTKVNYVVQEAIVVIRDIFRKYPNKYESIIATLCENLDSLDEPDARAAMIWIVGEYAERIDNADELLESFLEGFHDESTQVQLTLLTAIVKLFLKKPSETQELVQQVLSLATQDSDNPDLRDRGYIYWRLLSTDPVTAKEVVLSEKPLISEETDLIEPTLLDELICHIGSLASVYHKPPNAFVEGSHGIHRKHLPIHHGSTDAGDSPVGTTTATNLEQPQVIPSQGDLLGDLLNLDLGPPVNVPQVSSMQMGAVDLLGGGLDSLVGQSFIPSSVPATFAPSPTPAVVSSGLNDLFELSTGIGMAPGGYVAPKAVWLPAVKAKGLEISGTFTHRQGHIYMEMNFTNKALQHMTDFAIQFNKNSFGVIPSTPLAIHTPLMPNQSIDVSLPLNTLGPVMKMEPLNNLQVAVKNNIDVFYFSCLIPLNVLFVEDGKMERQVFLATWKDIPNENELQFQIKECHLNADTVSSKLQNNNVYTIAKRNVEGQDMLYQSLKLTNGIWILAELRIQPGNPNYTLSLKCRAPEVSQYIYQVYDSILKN

Compound	percent of DMSO control GFP [1]	GFP response vs DMSO [2]	percent response of DMSO control [3]	GFP response vs DMSO [4]	GFP response, % of DMSO [5]	double positive events [6] [%]	vesicle binding response [6]	inhibition [7]	superoxide response (% of plate) [8]	aptamer binding inhibition [9]	response [10]	inhibition [11]	response [12]	binding (% of control) [13]	efflux inhibition (fraction of control) [14]	inhibition [15]	differentiation response [16]
CCN(CC)CCNC(=O)c1ccc(N)cc1	99.6% (inactive)	106% (inactive)	91.9% (inactive)	89.4% (inactive)	94.6% (inactive)	63.2	1180% (inactive)	-6.68% (inactive)	94.8% (inactive)	-2% (inactive)	-4.02% (inactive)	-0.67% (inactive)	0.99% (inactive)	94.2% (inactive)	-0.14 (inactive)	21% (inactive)	6.11% (inactive)
CCOc1ccc2oc(-c3ccccc3)c(C(=O)O)c2c1	97.8% (inactive)	108% (inactive)	100% (inactive)	110% (inactive)	105% (inactive)	65.1	204% (inactive)	5.69% (inactive)	102% (inactive)	6% (inactive)	-17.2% (inactive)	7.05% (inactive)	1.4% (inactive)	101% (inactive)	-0.04 (inactive)	9% (inactive)	1.91% (inactive)
CCNC1=C(Cl)C(=O)c2ccccc2C1=O	104% (inactive)	104% (inactive)	91.8% (inactive)	127% (inactive)	113% (inactive)	59.8	159% (inactive)	21% (inactive)	229% (inactive)	3% (inactive)	-20% (inactive)	-22.4% (inactive)	1.03% (inactive)	104% (inactive)	-0.09 (inactive)	-12% (inactive)	0.92% (inactive)
COC(=O)c1ccc(C(=O)OC)c(NC(=O)C(C)C)c1	97.8% (inactive)	102% (inactive)	102% (inactive)	138% (inactive)	112% (inactive)	63.1	204% (inactive)	-72.7% (inactive)	100% (inactive)	0% (inactive)	-13.3% (inactive)	-9.41% (inactive)	0.33% (inactive)	97.1% (inactive)	0 (inactive)	-3% (inactive)	0.92% (inactive)
CNC(=O)Oc1ccc2c(c1)[C@]1(C)CCN(C)[C@@H]1N2C	104% (inactive)	102% (inactive)	86% (inactive)	112% (inactive)	122% (inactive)	62.8	183% (inactive)	5.69% (inactive)	98.7% (inactive)	3% (inactive)	-21.5% (inactive)	-9.24% (inactive)	-0.59% (inactive)	104% (inactive)	0.12 (inactive)	4% (inactive)	-4.99% (inactive)
N/C(=N\OC(=O)/C=C/c1ccccc1)c1ccc(Br)cc1	103% (inactive)	106% (inactive)	107% (inactive)	101% (inactive)	94.2% (inactive)	65	195% (inactive)	-3.57% (inactive)	107% (inactive)	3% (inactive)	0.58% (inactive)	40.4% (inactive)	-3.5% (inactive)	100% (inactive)	-0.01 (inactive)	13% (inactive)	-3.67% (inactive)
NC(N)=N/N=C/c1cccc(Cl)c1Cl	104% (inactive)	96.3% (inactive)	98.6% (inactive)	103% (inactive)	98.8% (inactive)	66.1	157% (inactive)	9.13% (inactive)	97.9% (inactive)	-3% (inactive)	22.4% (inactive)	14.4% (inactive)	-0.64% (inactive)	102% (inactive)	-0.24 (inactive)	4% (inactive)	-18.4% (inactive)
CC(C)CCc1noc(CN2CCC(CCN3CCCC3=O)CC2)n1	98.3% (inactive)	101% (inactive)	105% (inactive)	99.1% (inactive)	102% (inactive)	62.1	188% (inactive)	23% (inactive)	97.3% (inactive)	-3% (inactive)	-4.37% (inactive)	32.4% (inactive)	-4.25% (inactive)	95.1% (inactive)	-0.39 (inactive)	-3% (inactive)	-13.3% (inactive)
O=C(Nc1ccc(N2CCOCC2)cc1)c1ccc(-c2ccccc2[N+](=O)[O-])o1	102% (inactive)	102% (inactive)	106% (inactive)	96.5% (inactive)	98.8% (inactive)	68.5	132% (inactive)	3.98% (inactive)	99.9% (inactive)	5% (inactive)	8.71% (inactive)	-4.06% (inactive)	1.65% (inactive)	97.9% (inactive)	0.07 (inactive)	6% (inactive)	-1.88% (inactive)
CC(=O)[C@@]1(O)CC[C@H]2[C@@H]3C[C@H](C)C4=CC(=O)C=C[C@]4(C)[C@@]3(F)[C@@H](O)C[C@@]21C	102% (inactive)	134% (inactive)	110% (inactive)	93% (inactive)	95.2% (inactive)	63.3	157% (inactive)	2.58% (inactive)	99.4% (inactive)	5% (inactive)	-0.53% (inactive)	32.1% (inactive)	-3.11% (inactive)	101% (inactive)	-0.35 (inactive)	9% (inactive)	9.83% (inactive)
COc1cc(C)nc(-n2nc(C)cc2OC)n1	101% (inactive)	103% (inactive)	96.6% (inactive)	92.7% (inactive)	102% (inactive)	61.8	5320% (inactive)	-12.9% (inactive)	88.7% (inactive)	1% (inactive)	-8.04% (inactive)	2.91% (inactive)	48.8% (active)	95.9% (inactive)	0.02 (inactive)	2% (inactive)	8.06% (inactive)
CCCN1CCC(NC(=O)Nc2ccc(Br)cc2)CC1	104% (inactive)	110% (inactive)	102% (inactive)	92.7% (inactive)	102% (inactive)	63.2	96.6% (inactive)	-0.45% (inactive)	94.7% (inactive)	-5% (inactive)	1.9% (inactive)	-13.3% (inactive)	1.92% (inactive)	96.8% (inactive)	-0.23 (inactive)	16% (inactive)	13.9% (inactive)
COCC1CCCN(Cc2cn[nH]c2-c2cc3ccccc3o2)C1 (stereo unspecified)	95.9% (inactive)	109% (inactive)	83.4% (inactive)	115% (inactive)	102% (inactive)	63.3	181% (inactive)	-14.1% (inactive)	98.3% (inactive)	2% (inactive)	-14.2% (inactive)	0.03% (inactive)	1.33% (inactive)	99.9% (inactive)	0.05 (inactive)	7% (inactive)	5.6% (inactive)
COc1ccc(-c2cc(=Nc3ccc(C)cc3)c3ccccc3o2)cc1	97.3% (inactive)	106% (inactive)	93.8% (inactive)	132% (inactive)	104% (inactive)	60.2	195% (inactive)	16.8% (inactive)	99.5% (inactive)	0% (inactive)	-21.4% (inactive)	-0.02% (inactive)	7.52% (inactive)	97.3% (inactive)	-0.04 (inactive)	5% (inactive)	-9.91% (inactive)
COC(=O)c1cc(COc2ccc3ccc(=O)oc3c2)c(C)o1	105% (inactive)	104% (inactive)	101% (inactive)	109% (inactive)	92.4% (inactive)	59.9	120% (inactive)	-15.8% (inactive)	108% (inactive)	1% (inactive)	7.33% (inactive)	-2.54% (inactive)	-7.29% (inactive)	102% (inactive)	0.29 (inactive)	12% (inactive)	-7.5% (inactive)
C[C@@H]1C[C@H](Nc2ccccc2)c2ccccc2N1C(=O)c1cccnc1	103% (inactive)	103% (inactive)	103% (inactive)	98.2% (inactive)	101% (inactive)	59.5	188% (inactive)	3.67% (inactive)	95.6% (inactive)	4% (inactive)	2.27% (inactive)	19.6% (inactive)	-5.05% (inactive)	102% (inactive)	0.05 (inactive)	0% (inactive)	29.6% (inactive)
CC1=NN(c2ccccc2)C(=O)C1	108% (inactive)	106% (inactive)	109% (inactive)	99.1% (inactive)	111% (inactive)	62.5	206% (inactive)	-14.5% (inactive)	91% (inactive)	-3% (inactive)	3.52% (inactive)	-6.32% (inactive)	0.56% (inactive)	101% (inactive)	-0.1 (inactive)	-1% (inactive)	2.74% (inactive)
c1ccc(-c2ccccn2)nc1	103% (inactive)	112% (inactive)	107% (inactive)	101% (inactive)	102% (inactive)	54.1	157% (inactive)	6.95% (inactive)	96.7% (inactive)	8% (inactive)	-1.6% (inactive)	-7.99% (inactive)	-2.77% (inactive)	101% (inactive)	-0.08 (inactive)	55% (active)	-4.57% (inactive)
